Results filed as inconclusive are left out. The source made the active and inactive calls. The calls were made as follows: active = hit-call score of the fitted dose curve at least 0.9, where 1 is the maximum; inconclusive = response in the unintended direction; inactive = score below 0.9.
read-out: xenobiotic metabolism (CYP1A1), CYP1A1 (gene 1543); experiment: CLD_CYP1A1_6hr: CellzDirect (CLD) Gene Expression Assay for xenobiotic metabolism (CYP1A1) at 6 hours (AID 2283661);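 as to AC50: potency for transcript induction above DMSO vehicle baseline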
Method: CLD_6hr is a cell-based, multiplexed-readout assay that uses hepatocyte, a human liver primary cell, with measurements taken at 6 hours after chemical dosing in a 96-well plate.CLD_CYP1A1_6hr is one of 16 assay component(s) measured or calculated from the CLD_6hr assay. It is designed to make measurements of mRNA induction, a form of inducible reporter, as detected with chemiluminescence signals by Quantitative Nuclease Protection Assay (qNPA) technology.Data from the assay component CLD_CYP1A1_6hr was analyzed at the endpoint, CLD_CYP1A1_6hr, in the positive analysis fitting direction relative to DMSO as the negative control and baseline of activity. Using a type of inducible reporter, gain-of-signal activity can be used to understand changes in the reporter gene as they relate to the gene CYP1A1. Furthermore, this assay endpoint can be referred to as a primary readout. To generalize the intended target to other relatable targets, this assay endpoint is annotated to the cyp intended target family, where subfamily is xenobiotic metabolism.
Human hepatocyte cultures were treated daily for two consecutive days with fresh dosing solutions containing appropriate concentrations of the 320 ToxCast chemicals (chemical identities were blinded to CellzDirect and other ToxCast collaborators), vehicle control (0.2% DMSO), and positive control inducers as summarized in Table 1. Due to the large number of treatment groups and chemicals examined, the ToxCast chemicals were divided into two groups (spanning two independent cultures of hepatocytes from separate donor preparations (Hu778: ToxCast plates 1 and 2; Hu776: ToxCast plates 3 and 4). Each preparation of human hepatocyte cultures was treated with respective vehicle control, medium only control, set of six positive controls/reference chemicals for the five hepatic receptor pathways, and a subset of eight of the ToxCast chemicals (indoxacarb, pyrithiobac-sodium, norflurazon, cyhalofop-butyl, methomyl, thiram, acetochlor, and propiconazole). These replicate data, coupled with internal replicates designed within the blinded ToxCast chemical library, provided additional data to evaluate interindividual differences between hepatocyte preparations and their potential impact on chemical profiles.Cell morphology and integrity were evaluated using phase-contrast microscopy as an indicator of hepatocyte cell health (Tyson & Green, 1987). Cultures for each treatment group (i.e., media, vehicle [0.2% DMSO], positive control inducers [multiple concentrations], and the ToxCast chemicals [multiple concentrations]) were observed and cell morphology was assessed relative to vehicle control cultures at each harvest time point (0, 6, 24, or 48 h). […] Images were evaluated at the conclusion of the study to assess changes in cell integrity and account for the effects of chemical exposure on uncharacteristic changes in concentration-dependent gene expression profiles. The results from these determinations of apparent cytotoxicity were annotated (yes/no) alongside the corresponding qNPA data for reference.At the conclusion of each treatment period, hepatocyte cultures (96-well) were washed with 1 volume of HBSS, lysed by addition of 25 ul ArrayPlate lysis buffer (HTG, Tucson, AZ), and 70 ul/well of Denaturation Oil, denatured by incubation at 95C for 10 min, and frozen at approximately -70C until analysis by nuclease protection assay (qNPA) (Roberts et al., 2007). For qNPA analysis, cell lysates were thawed at 50C for approximately 30 min, qNPA probes were added, and samples were incubated at 95C for 10 min to begin the detection process by denaturing the target RNA, dissociating the duplexes and secondary structure hybridization. At the conclusion of the hybridization period, S1 nuclease reagent was added to each sample to digest all nonprotected nucleotides at 50C for 60-90 min. […]

Row | Structure (SMILES) | AC50 | outcome
1 | CN(C)C(=O)Nc1ccc(Cl)c(Cl)c1 | 3.97 µM (active) | –
2 | CC(C)(c1ccc(O)cc1)c1ccc(O)cc1 | 0.00719 µM (active) | –
3 | CCOC(=O)NCCOc1ccc(Oc2ccccc2)cc1 | – | inactive
4 | CCCCCOC(=O)COc1cc(N2C(=O)C3=C(CCCC3)C2=O)c(F)cc1Cl | 20 µM (active) | –
5 | Oc1ccc(C(c2ccc(O)cc2)C(Cl)(Cl)Cl)cc1 | 0.0522 µM (active) | –
6 | CCCCC(CC)COC(=O)c1ccccc1C(=O)O (stereo not given) | 0.0637 µM (active) | –
7 | CCOC(=O)C(C)Oc1ccc(Oc2nc3ccc(Cl)cc3o2)cc1 (stereo not given) | – | inactive
8 | CCNc1nc(N)nc(Cl)n1 | – | inactive
9 | O=C(O)C1(C(=O)Nc2ccc(Cl)cc2Cl)CC1 | – | inactive
10 | CCCCOCCOCCOCc1cc2c(cc1CCC)OCO2 | 4.17 µM (active) | –
11 | CC1(C)C(C=C(Cl)Cl)C1C(=O)OCc1cccc(Oc2ccccc2)c1 (stereo not given) | – | inactive
12 | CCCCOC(=O)[C@@H](C)Oc1ccc(Oc2ccc(C(F)(F)F)cn2)cc1 | 20 µM (active) | –
13 | CCC(C)OC(=O)N1CCCCC1CCO (stereo not given) | – | inactive
14 | COC(=O)c1ccc(CNS(C)(=O)=O)cc1S(=O)(=O)NC(=O)Nc1nc(OC)cc(OC)n1 | – | inactive
15 | COC(=O)c1cccc(C)c1S(=O)(=O)NC(=O)Nc1nc(OCC(F)(F)F)nc(N(C)C)n1 | 5.2 µM (active) | –
16 | COC(=O)c1ccccc1S(=O)(=O)NC(=O)Nc1nc(OC(F)F)cc(OC(F)F)n1 | – | inactive
17 | CCOC(=O)COc1cc(-n2ncc(C(F)(F)F)c(C)c2=O)c(F)cc1Cl | – | inactive
18 | CCC(O)=C1C(=O)CC(C(=O)O)CC1=O (stereo not given) | – | inactive
19 | CC(C)(C)[C@@H](O)[C@@H](Cc1ccc(Cl)cc1)n1cncn1 | 1.9 µM (active) | –
20 | COc1nc(C)nc(NC(=O)NS(=O)(=O)c2ccccc2OCCCl)n1 | – | inactive

Row | Structure (SMILES) | AC50 | outcome
21 | COC(=O)c1ccccc1C(=O)O | – | inactive
22 | COc1c(Cl)ccc(Cl)c1C(=O)O | – | inactive
23 | CCCN(CCC)C(=O)SCC | – | inactive
24 | CCCCCCC(C)OC(=O)COc1nc(F)c(Cl)c(N)c1Cl (stereo not given) | – | inactive
25 | COC(=O)c1ccc(I)cc1S(=O)(=O)NC(=O)Nc1nc(C)nc(OC)n1 | – | inactive
26 | CCCOC(=O)NCCCN(C)C | – | inactive
27 | CCCCOC(=O)C(C)Oc1ccc(Oc2ccc(C(F)(F)F)cn2)cc1 (stereo not given) | – | inactive
28 | CCCCC(CC)CN1C(=O)C2C3C=CC(C3)C2C1=O (stereo not given) | 6.62 µM (active) | –
29 | CCN(Cc1c(F)cccc1Cl)c1c([N+](=O)[O-])cc(C(F)(F)F)cc1[N+](=O)[O-] | 1.9 µM (active) | –
30 | COC(=O)c1c(Cl)nn(C)c1S(=O)(=O)NC(=O)Nc1nc(OC)cc(OC)n1 | 0.696 µM (active) | –
31 | S=C(S)NCCNC(=S)S.[Mn+2].[S-]C([S-])=NCCN=C([S-])[S-].[Zn+2] | 1.45 µM (active) | –
32 | CCOC(=O)[C@H](C)Oc1ccc(Oc2nc3ccc(Cl)cc3o2)cc1 | 3.97 µM (active) | –
33 | O=C(Nc1ccc([N+](=O)[O-])cc1Cl)c1cc(Cl)ccc1O | 0.218 µM (active) | –
34 | C=CCOC(Cn1ccnc1)c1ccc(Cl)cc1Cl (stereo not given) | 0.0861 µM (active) | –
35 | c1ccc(Nc2ccccc2)cc1 | 3.97 µM (active) | –
36 | COC(=O)CSc1cc(N=c2sc(=O)n3n2CCCC3)c(F)cc1Cl | 2.66 µM (active) | –
37 | CCSC(=O)N(CC(C)C)CC(C)C | – | inactive
38 | c1ccc2[nH]c(-c3cscn3)nc2c1 | 3.15 µM (active) | –
39 | CCCN(CCC)c1c([N+](=O)[O-])cc(C(F)(F)F)c(N)c1[N+](=O)[O-] | 3 µM (active) | –
40 | N#CSCSc1nc2ccccc2s1 | – | inactive

Reference: PubChem BioAssay (EPA / NIEHS)
